# WNV protease inh = blocks West Nile virus NS2B-NS3 protease activity; WNV NS2B-NS3 protease, fluorogenic substrate Ex360/Em465; hits give low values; z-score (concentration not given with the values); 65,000 tested, 0.18% active; AID 577; in the data active = z-score below about -3
# M1 ag = agonists of M1 muscarinic receptor; CHO-M1 cells, Fluo-4 calcium fluorescence, agonist mode; hits give high values; B-score at 10 µM; 64,000 tested, 3% active; AID 626;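 active = fluorescence rise, raw or as B-score row- and column-corrected plate score, outside the 99.7% band of its plate's samples, either direction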
# D1 allo mod = allosteric modulators of human D1 dopamine receptor | P21728 | HEK293 D1, CRE-luciferase, dopamine EC30 potentiation; actives deviate in either direction | B-score at 10 µM | 58,000 tested, 5.9% active | AID 641;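 active = luminescence count or its row- and column-corrected plate score outside the 99.7% band of the plate's sample wells, on either side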
# M1 antag = antagonists of rat M1 muscarinic receptor | P08482 | CHO-M1 cells, Fluo-4 calcium, ACh EC80 antagonist mode; hits give low values | B-score at 10 µM | 64,000 tested, 3.4% active | AID 628;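 active = calcium fluorescence response, raw or row-and-column corrected B-score, differing from the plate sample mean either way at a set confidence level, mostly lower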
# Target sequence (P08482 whole entry, looked up): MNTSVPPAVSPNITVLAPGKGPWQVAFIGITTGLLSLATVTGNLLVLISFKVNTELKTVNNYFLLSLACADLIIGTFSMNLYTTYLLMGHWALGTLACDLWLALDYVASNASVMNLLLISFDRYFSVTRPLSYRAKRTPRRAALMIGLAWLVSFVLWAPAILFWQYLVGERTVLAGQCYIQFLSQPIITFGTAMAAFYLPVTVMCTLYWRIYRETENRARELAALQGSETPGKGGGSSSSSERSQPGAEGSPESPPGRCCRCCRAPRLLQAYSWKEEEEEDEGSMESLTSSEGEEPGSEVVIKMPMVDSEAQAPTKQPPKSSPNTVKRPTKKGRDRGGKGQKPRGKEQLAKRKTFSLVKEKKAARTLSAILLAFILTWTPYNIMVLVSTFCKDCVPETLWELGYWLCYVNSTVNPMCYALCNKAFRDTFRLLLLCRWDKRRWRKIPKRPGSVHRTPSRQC
# mHtt clearance = compounds clearing mutant huntingtin protein | 47,000 tested, 0.42% active | inhibition, % at 1.5 µM | HeLa Exon1htt(103Q)mCFP, aggregate imaging; zero = plate's median compound well | AID 853;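 active = inhibition of aggregate fluorescence above about 70%, also judged a hit by eye on the cell image, limit read from the data, passing the limit was not always enough; inconclusive = no rule stated for this call; inactive = not judged a hit on image review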;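 also: cells exposed to compound for three days before fixation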
# M1 antag conf = confirmation of rat M1 muscarinic receptor antagonists; shares compounds with M1 antag; CHO-M1 cells, Fluo-4 calcium, ACh EC80 antagonism; hits give low values; calcium response (max-min fluorescence) at 10 µM; 1,700 tested, 43% active; AID 677;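 active = calcium response below the same-plate mean of wells given acetylcholine alone at its 80%-effect dose, minus 3 SD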;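 also: raw fluorescence intensity difference in arbitrary instrument units and not normalized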
# mGluR4 antag = selectivity test for M1 antagonists: human mGluR4 receptor | shares compounds with M1 antag | CHO-mGluR4 calcium flux, Fluo-4 fluorescence, glutamate EC80; hits give low values | fluorescence response (max-min) at 10 µM | 1,700 tested, 0.9% active | AID 678;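 active = fluorescence response below the plate's average for near-maximal glutamate wells, less 3 SD of those wells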;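 also: raw unnormalized fluorescence span taken in the window right after glutamate addition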
# * hit, by the source's call; u = inconclusive; x = not tested or not shown. Most compounds without a hit are left out; they make up all but 8.9% or so of the library.
SMILES,WNV protease inh,M1 ag,D1 allo mod,M1 antag,mHtt clearance,M1 antag conf,mGluR4 antag
COc1ccccc1C(=O)Nn1c(C2CCC2)nc2ccccc2c1=O,1.13,0.713,-0.288,-3.34*,-0.8,519,180
COc1cc(C2=NOC(C(=O)NCc3ccc(F)cc3)C2)cc(OC)c1OC (stereo not given),-0.82,-1.66,3.83,-0.0826,-217.3,x,x
Cc1onc(-c2ccccc2Cl)c1C(=O)Nc1ccc(-n2nncc2-c2ccco2)cc1,-0.38,-0.212,x,-1.86*,x,379*,208
COC(=O)c1[nH]c2ccc(F)cc2c1NC(=O)CCN1CCN(Cc2ccc3c(c2)OCO3)CC1,0.52,0.645,0.265,-7.61*,-40.6,125*,204
CCn1c(COc2cccc(OC)c2)nnc1SCC(=O)Nc1cc(OC)ccc1OC,0.14,-0.00517,0.379,-0.0744,x,x,x
CCCC1(CCC)NC(=O)NC1=O,-0.14,0.0497,-0.342,-2.87*,21.9,587,249
COCCCn1c(=N)c(C(=O)NCc2ccc3c(c2)OCO3)cc2c(=O)n3cccc(C)c3nc21,1.01,0.607,-0.388,-7.13*,x,90.3*,204
CCN=C(NCC)SC1CC(=O)N(c2cccc(OC)c2)C1=O (stereo not given),-0.88,2.16,-0.00351,-0.507,x,x,x
Cc1ccc(-n2nnnc2SCC(=O)c2cc(C)n(CC3CCCO3)c2C)cc1 (stereo not given),-1.09,-0.464,0.112,0.0114,x,x,x
CC(C)CCn1c(SCCN2CCOCC2)nc2c1c(=O)[nH]c(=O)n2C,-1.06,-0.0925,2.18,0.0101,-17.5,x,x
COc1cc(C2C(C#N)=C(N)Oc3n[nH]c(C)c32)cc2c1OCO2 (stereo not given),1.76,0.0944,-0.176,-4.78*,x,642,228
Cn1c(N)c(C(=O)COC(=O)C2(c3cccc(F)c3)CCCC2)c(=O)n(C)c1=O,-0.99,-0.452,-1.15,-2.77*,-19.0,630,208
COC(=O)c1[nH]c2ccc(Br)cc2c1NC(=O)CN1CCN(C2CCCCC2)CC1,0.07,0.6,0.112,-7.48*,-58.1,324*,256
c1ccc(SCc2nc(-c3ccncc3)no2)cc1,-0.69,-0.023,-0.0914,0.797,4.8,x,x
CC1CCCC(NC(=S)Nc2ccc(SC(F)F)cc2)C1C (stereo not given),x,x,x,x,-24.6,x,x
CCOc1ccc2oc(-c3ccccc3)c(C(=O)O)c2c1,1.2,0,-0.962,-0.463,-45.6,x,x
COc1ccc(-c2nnc(SCC(=O)Nc3ccccc3OC)o2)cc1,-0.28,-0.371,0.123,-0.0704,62.5,x,x
Cc1nn(-c2ccccc2)c2c1P(=O)(O)/C(=C1\N(C)c3ccccc3C1(C)C)C=N2,1.35,-0.992,-0.0198,0.215,-8.6,x,x
COc1ccc(NC(=O)C2CC(c3cc(OC)c(OC)c(OC)c3)=NO2)cc1OC (stereo not given),-0.74,0.154,1.48,-0.816,x,x,x
CCOC(=O)Cn1c(=O)oc2cc(S(=O)(=O)N3CCc4ccccc43)ccc21,2.25,-2.29,1.36,-3.75*,u,533,230
COc1ccc(C2C(C(=O)c3sc(C)nc3C)=C(O)C(=O)N2CCN(C)C)cc1 (stereo not given),-0.2,-0.0711,0.776,-10.9*,-32.0,663,242
CCC1CCCCN1CCCNC(=O)c1cn(CC(C)C)c(=O)c2cc(OC)c(OC)cc12 (stereo not given),x,0,-0.524,-1.18*,x,458*,250
COc1ccc(C(=O)COC(=O)CCn2nnc(-c3cccc(O)c3OC)n2)cc1,0.62,-1.05,0.994,0.179,-26.4,x,x
CCCCCCCCNC(=O)CCNC(=O)c1ccc(C(C)(C)C)cc1,x,x,x,x,68.1,x,x
CCNC(=O)Cc1ccc(NS(=O)(=O)c2ccc(F)cc2)cc1,-0.34,-0.291,-0.048,0.155,x,x,x
SMILES,WNV protease inh,M1 ag,D1 allo mod,M1 antag,mHtt clearance,M1 antag conf,mGluR4 antag
Cc1ccccc1-c1nn2c(-c3ccccc3)nnc2s1,0.33,0.147,x,-2.67*,x,650,261
O=C(NC1CCCCCCC1)c1ccccc1O,1.2,-0.216,0.12,-2.2*,x,607,268
COc1ccc(CN2CCN(c3ccccn3)CC2)cc1OCc1ccccc1,-0.4,2.22,-1.81,-2.71*,x,573*,171
CCCc1nc2oc3c(NCCN(C)C)ncnc3c2c2c1CCCC2,0.08,1.76,3.23*,-6.35*,-40.4,498,259
CCOC(=O)Cn1c(=O)oc2cc(S(=O)(=O)NCCc3ccc(OCC)c(OCC)c3)ccc21,-0.35,-0.149,-0.887,-2.29*,-2.4,650,198
Cc1nnc(SCC(=O)N2CCN(S(=O)(=O)c3ccccc3)CC2)n1Cc1ccccc1,-0.12,-0.0679,-0.59,-6.36*,-0.8,350*,271
Cc1ccc(Cn2nnc3c(=O)n(Cc4cccc(C)c4)cnc32)cc1,0.25,-1.18,0.917,-3.42*,5.2,481*,205
O=C(c1ccco1)N1CCN(C(=O)c2cc(-c3ccccc3)nc3ccccc23)CC1,x,x,x,x,-31.6,x,x
Cn1cc(CC(=O)Nc2cccc(C#N)c2)c2ccccc21,-0.52,-0.413,-0.392,0.151,x,x,x
CC(=O)C1=C(Nc2ccc(C)cc2)CC(C)(O)C(C(C)=O)C1c1ccco1 (stereo not given),-0.1,0.0793,0.0422,-13.1*,x,646,233
Cc1cnc(NC(=O)C2COc3ccccc3O2)s1 (stereo not given),x,x,x,x,-2.5,x,x
O=C1CC(c2ccc(Cl)cc2)CC(O)=C1C=NCCN1CCNCC1 (stereo not given),x,-0.577,-0.408,-5.27*,x,512*,184
CC(CCc1ccc(O)cc1)N(C)CCc1ccccc1 (stereo not given),1.5,0.785,-2.88,-3.08*,5.4,404*,241
Cn1cc(CN2CCN(c3ccccc3)CC2)c2ccccc21,-0.15,-0.632,-1.55,-4.32*,63.6,459*,191
c1ccc(CCN2CN(CCCN3CCOCC3)c3nc4ccccc4n3C2)cc1,0.37,-0.233,-0.00534,-1.94*,-12.7,442,187
O=C(Cc1ccc(Cl)cc1)Nc1ccccc1CO,0.29,0,-0.871,-2.54*,55.6,613,236
Cc1nc2c(c(=O)n1CC1CCCO1)c1nc3ccccc3nc1n2CCC(C)C (stereo not given),0.6,-0.0231,x,1.11,x,x,x
N#Cc1nc(COc2ccc(F)cc2)oc1N1CCN(Cc2ccccc2)CC1,-0.24,0.0187,-2.43,0.114,x,x,x
CCCCCCC1C(C#N)=C(N)OC2=C1C(=O)CCC2 (stereo not given),0.29,-0.3,1.74,-2.34*,-32.3,434*,236
COc1cc2nc(N3CCNCC3)nc(N)c2cc1OC,-0.41,0.58,0.407,-1.43*,-18.7,663,183
CC1Oc2ccccc2N(CC(=O)NCCc2ccccc2)C1=O (stereo not given),1.88,0,0.128,-2.18,x,x,x

# Bioassay records (PubChem)
